Screening results deposited in PubChem by several laboratories.
Compounds with a hit are over-represented: about 2.2% of the library has one in this group of screens.
TWEAK Fn14 block – inhibitors of TWEAK-Fn14 interaction signaling. TWEAK-stimulated Fn14 reporter cells, luciferase luminescence, 8 h. inhibition, % at 10 µM. 360,000 compounds, 2% hits. AID 1159606; in the data active means inhibition above about 50%
HSP90 refold inh – HSP90 refolding inhibition in rabbit reticulocyte lysate; luciferase refolding luminescence, 3 h; inhibition, % at 5.6 µM; 290,000 compounds, 0.91% hits;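 active means inhibition above the screen-wide mean plus 3 SD, computed separately per campaign, cut at about 16% in these data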;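 further: 0% = DMSO wells and 100% = 60 µM geldanamycin wells; inhibitors lower the luminescence because luciferase stays unfolded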
TROY NFkB inh – TROY signaling inhibition; Q293 LMP1-TROYcd NF-kB luciferase reporter, 4 h; inhibition, % at 10 µM; 360,000 compounds, 0.98% hits; AID 1347056;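 active means compounds whose plate-normalised and pattern-corrected inhibition of the luciferase reporter signal at the single screening dose is 50% or more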
LGR2 antag – blocks bursicon-induced cAMP signaling via Drosophila LGR2; inhibition, % at 9.99 µM; 380,000 compounds, 0.35% hits; HEK293 LGR2, CRE-luciferase, bursicon-stimulated, 4 h;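 active means drop in luminescence signal, shown as inhibition above about 50% in the replicate tests, limit read from the data, passing the limit was not always enough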;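 further: agonist challenge used bursicon conditioned medium at about half maximal strength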
* marks the source's active call; other numbers are inactive results; ? = inconclusive; . = no result shown.

SMILES | TWEAK Fn14 block | HSP90 refold inh | TROY NFkB inh | LGR2 antag
CN1C(=O)c2cc(NC(=O)c3ccc(Cl)cc3)ccc2OC[C@H]2O[C@@H](CC(=O)O)CC[C@H]21 | . | . | . | 20.9
CCOC1=C2[C@H](c3ccccc3)N(S(=O)(=O)c3ccc(C)cc3)C(C(C)(C)C)[C@H]2C(C#N)(C#N)C(C#N)(C#N)C1 (stereo not given in full) | 53.8* | . | 17.1 | 13.4
CC(=O)Nc1ccc(-c2ccnc3c2CC(C(=O)Nc2cccc(Oc4ccccc4)c2)O3)cc1 (stereo not given) | 39.9 | . | 22.0 | 2.1
CSC1SCC2C(=O)N(C)C(C(C)C)C(=O)OCC(NC(=O)c3cnc4ccccc4n3)C(=O)NC(C)C(=O)N(C)C1C(=O)N(C)C(C(C)C)C(=O)OCC(NC(=O)c1cnc3ccccc3n1)C(=O)NC(C)C(=O)N2C (stereo not given) | 91.5* | . | 65.2* | 99.3*
c1coc(CN(Cc2cccs2)Cc2nnnn2C2CCCCC2)c1 | 51.1* | -2.9 | 10.4 | .
CC(C)c1ccc(CC(=O)N2CCC2(C)C(=O)Nc2cccc(C#N)c2)cc1 (stereo not given) | 11.5 | . | 18.4 | -35.0
C[C@@H]1CN([C@@H](C)CO)C(=O)c2cccc(NS(=O)(=O)c3cn(C)cn3)c2O[C@@H]1CN(C)C(=O)Nc1ccc(F)cc1 | . | . | . | -0.3
CO[C@H]1CN(C)C(=O)c2ccc(NC(=O)C3CC3)cc2OC[C@H](C)N(Cc2nccs2)C[C@@H]1C | . | . | . | 9.8
CCC(=O)N(Cc1cc(=O)[nH]c2ccccc12)c1ccccc1 | -11.3 | -1.4 | -9.1 | 9.7
O=C(N[C@@H]1CC[C@H](CC(=O)N2CCc3ccccc3C2)O[C@@H]1CO)C1CCOCC1 | . | . | . | -0.3
Cc1cc(C(=O)N/N=C/c2cccnc2)n[nH]1 | -4.7 | 1.5 | -24.7 | -4.2
Cc1ccc(NC(=O)COc2ccccc2[N+](=O)[O-])nc1 | 57.8* | 9.4 | 43.3 | 53.9*
Cc1nc2cc(-c3ccccc3)nn2c(N)c1-c1ccccc1 | 73.8* | . | 72.5* | 7.4
O=C(CN1C(=O)c2ccccc2S1(=O)=O)N1CCN(c2ccccc2F)CC1 | 9.3 | 0.6 | -27.9 | .
CCC(=O)Nc1ccc2c(c1)OC[C@H](C)N(C(=O)CN(C)C)C[C@@H](C)[C@@H](OC)CN(C)C2=O | . | . | . | 10.8
C#CCOCCOCCOCCNc1nc(N2CCN(C(=O)CCCCCCCCCCNC(=O)Cn3cc(C[C@@H](C)O)nn3)CC2)nc(N2CCN(C(=O)CCCCCCCCCCNC(=O)[C@@H]([C@H](C)O)n3cc(C)nn3)CC2)n1 | 83.8* | . | -19.1 | .
CC(=O)Nc1ccc(S(=O)(=O)c2ccnc3cc(Cl)ccc23)cc1 | 77.2* | . | 22.2 | ?
O=C(Nc1cccc2ncccc12)c1ccc2c(c1)OCCO2 | 82.9* | -1.1 | . | .
S=C(NCC1CCCO1)N1CCN(c2nc(-c3ccc(Cl)cc3)cs2)CC1 (stereo not given) | 63.9* | -0.9 | 25.6 | 12.2
Cc1cc(C(=O)CN2C(=O)c3ccccc3C2=O)c(C)n1Cc1cccs1 | 83.2* | 1.6 | -2.2 | 20.4
OC(CN1CCN(c2ccccn2)CC1)Cn1c2ccc(Cl)cc2c2cc(Cl)ccc21 (stereo not given) | 51.8* | 4.7 | -1.3 | .
Cc1ccc(NC(=O)/C=C/c2ccc([N+](=O)[O-])s2)c(C)c1 | 90.9* | 1.9 | 4.0 | 23.3
Cc1ccc(C(=O)COC(=O)c2cnccn2)cc1 | -10.4 | -0.9 | -34.2 | .
COc1ccc2c3c([nH]c2c1)[C@@H](CO)N(C(=O)C1CCCC1)CC31CN(C)C1 | . | . | . | -21.0
Cc1ccc(-n2ncc(N(C)C)c(Cl)c2=O)cc1 | 54.7* | 13.5 | 22.1 | .
SMILES | TWEAK Fn14 block | HSP90 refold inh | TROY NFkB inh | LGR2 antag
COc1ccc(NC(=O)C2CC(=O)N/C(=N/N=C/c3ccco3)S2)cc1 (stereo not given) | 8.0 | -8.3 | -2.8 | -17.1
COc1ccccc1S(=O)(=O)N[C@H]1CC[C@@H](CC(=O)N2CCN(C)CC2)O[C@@H]1CO | . | . | . | -8.2
Cc1noc(C)c1S(=O)(=O)Nc1ccc2c(c1)C(=O)N([C@H](C)CO)C[C@@H](C)[C@H](CN(C)Cc1ccc(C(F)(F)F)cc1)O2 | . | . | . | 11.0
CC(=O)c1ccc(NC(=O)Cn2cnc(S(=O)(=O)N3CCCCC3)c2)cc1 | 1.5 | 1.4 | -18.5 | 7.8
CNC[C@H]1Oc2ccc(NS(=O)(=O)c3ccc(OC)cc3)cc2CC(=O)N([C@H](C)CO)C[C@@H]1C | . | . | . | -25.5
O=C(NCCC1=CCCCC1)C1CC(=O)N(Cc2ccccc2)C1 (stereo not given) | 94.9* | -2.4 | 4.7 | 4.5
Cc1[nH]c(-c2ccc(F)cc2)cc1C(=O)N1CCN(c2ccc(Cl)cc2)CC1 | 89.5* | 3.9 | 14.6 | -1.6
O=C(Nc1ccc2c(c1)OCCO2)C1CCCN1C(=O)Nc1ccccc1 (stereo not given) | -21.8 | 0.5 | 4.0 | 5.8
CC(=O)N(C)c1ccc(OCC(O)Cn2c3ccc(Cl)cc3c3cc(Cl)ccc32)cc1 (stereo not given) | 47.6 | 1.6 | 62.9* | .
O=C(CCCN1C(=O)/C(=C/c2ccccc2Cl)SC1=S)N1CCCC1 | 58.4* | 8.6 | 11.1 | 28.8
COc1cc(-c2noc(C)c2/C=C/c2ccc(OC(C)=O)cc2)cc(OC)c1OC | 51.8* | -1.2 | 5.1 | -0.6
COc1ccc(C(=O)NCCC2=CCCCC2)cc1OC | -6.2 | -0.6 | -42.8 | .
